# An excerpt weighted towards active compounds, which were near 3.5% of everything screened.
# BoNT A protease – BoNT/A light chain protease inhibitors, primary screen, biochemical, flow cytometry, MLPCN library; Botulinum neurotoxin type A light chain protease (Clostridium botulinum A str. ATCC 3502); multiplex microsphere protease substrate cleavage; inhibition, % at 10 µM; 0.17% of 360,000 active; AID 588499, 2011; also: plate controls were buffer without enzyme for full effect and enzyme alone for no effect
# BJeLR viability – MLPCN primary cell-based screen for lethality selective to Ras in HRASV12 cells; BJeLR (HRASV12) viability, CellTiter-Glo ATP luminescence, 48 h; inhibition, % (concentration not given with the values); 0.17% of 300,000 active; AID 1554, 2009; in the data active = inhibition above about 50%; inconclusive = no clear call, values can overlap the other calls
# BoNT-F LC inh – BoNT/F light chain protease inhibitors, primary screen, biochemical, flow cytometry, MLPCN library; inhibition, % at 10 µM; 0.22% of 360,000 active; Multiplex microsphere protease cleavage assay; AID 588497, 2011; Botulinum neurotoxin type F light chain protease (Clostridium botulinum); in the data active = inhibition above about 35%, passing the limit was not always enough; inconclusive = no clear call, values can overlap the other calls; also: plate controls were buffer without enzyme for full effect and enzyme alone for no effect
# Anthrax LF prot – Bacillus anthracis LF protease inhibitors, primary screen, biochemical, multiplex microsphere, MLPCN library; multiplex microsphere protease cleavage assay; inhibition, % at 10 µM; 0.12% of 360,000 active; AID 588501, 2011; also: plate controls were buffer without enzyme for full effect and enzyme alone for no effect
# Target sequence (P15917 whole entry, looked up): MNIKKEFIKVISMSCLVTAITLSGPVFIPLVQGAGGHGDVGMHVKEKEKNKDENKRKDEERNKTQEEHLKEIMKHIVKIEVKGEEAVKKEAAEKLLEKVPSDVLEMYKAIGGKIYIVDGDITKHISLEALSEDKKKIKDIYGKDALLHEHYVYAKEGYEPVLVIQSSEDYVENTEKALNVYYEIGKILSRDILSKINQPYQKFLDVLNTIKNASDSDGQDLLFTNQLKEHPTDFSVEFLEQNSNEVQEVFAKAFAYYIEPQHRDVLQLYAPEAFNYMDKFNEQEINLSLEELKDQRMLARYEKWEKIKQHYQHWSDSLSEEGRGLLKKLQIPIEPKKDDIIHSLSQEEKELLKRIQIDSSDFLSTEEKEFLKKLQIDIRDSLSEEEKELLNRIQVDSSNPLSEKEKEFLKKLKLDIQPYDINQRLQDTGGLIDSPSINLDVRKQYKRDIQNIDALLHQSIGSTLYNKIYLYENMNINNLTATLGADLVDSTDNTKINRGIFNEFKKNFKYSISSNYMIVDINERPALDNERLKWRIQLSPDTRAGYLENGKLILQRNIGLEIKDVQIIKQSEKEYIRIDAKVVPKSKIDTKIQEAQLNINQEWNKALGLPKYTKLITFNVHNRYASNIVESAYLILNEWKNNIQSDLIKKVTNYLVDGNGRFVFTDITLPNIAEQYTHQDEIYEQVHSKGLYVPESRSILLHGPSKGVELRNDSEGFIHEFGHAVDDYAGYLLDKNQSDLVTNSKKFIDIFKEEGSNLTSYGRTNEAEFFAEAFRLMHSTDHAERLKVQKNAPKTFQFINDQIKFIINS
# Bead autofluor – flagged as autofluorescent in microsphere protease counterscreen | 3.1% of 360,000 active | fluorescence intensity (concentration not given with the values) | AID 624483 | compound autofluorescence counterscreen, microsphere flow cytometry; stronger effect = higher value; in the data active = fluorescence intensity above about 16000; inconclusive = no clear call, values can overlap the other calls
# An asterisk follows results filed as active; i = inactive; ? = inconclusive; . = not tested or not shown. Rule as the data show it, unless noted: active = inhibition above about 30%; inconclusive = no clear call, values can overlap the other calls; inactive = below that.
SMILES,BoNT A protease,BJeLR viability,BoNT-F LC inh,Anthrax LF prot,Bead autofluor
COc1ccc(/C(C)=N/NC(=O)CNC(=O)Cc2ccccc2)c(OC)c1,2,-3,38*,21,3753
OCCN(Cc1ccccc1)Cc1cccc(F)c1,-1,-1,0,1,20011*
Cc1nnc(SCCn2c(Br)nc3c2c(=O)n(C)c(=O)n3C)s1,-1,-2,-17,-7,5889
O=C(Nc1cccc(Cl)c1)OCc1cn(-c2ccc(Cl)cc2)nn1,-2,1,-7,-3,16617*
COc1cccc(NC(=O)CSc2nnc(-c3ccoc3C)n2-c2ccccc2)c1,.,-4,.,.,.
CC(=NCCO)c1c(O)n(C2CCCCC2)c(=O)[nH]c1=O,1,3,-2,4,3166
O=C1CC(NNC(=O)c2ccc(Br)cc2)C(=O)N1 (stereo unspecified),5,-1,43*,8,3778
CC(C)(C)S(=O)N1Cc2cc(C(=O)N3CCOCC3)nc(-c3cccc(Br)c3)c2[C@@H]1CCO (stereo partly specified),1,.,-16,4,5865
O=[N+]([O-])c1ccc(Nc2cccc3c2[nH]c2c(-c4ccccc4)nccc23)c([N+](=O)[O-])c1,2,.,-11,-6,3367
O=C(CCC1COc2ccccc2O1)Nc1cccnc1 (stereo unspecified),-2,-8,0,-3,23308*
CC1=NN(C(=O)c2ccccc2-n2cccc2)C(O)(C(F)(F)F)C1 (stereo unspecified),0,-1,-2,-2,2441
CCN(CC)CCCn1c(=S)[nH]c2cc(C(=O)OC)ccc2c1=O,1,14,-3,-1,23192*
Cc1ccccc1-c1cnc(C(O)c2cc(Cl)cc(Cl)c2)[nH]1 (stereo unspecified),0,.,-1,2,3820
CC1(C)CC(=O)C(C(c2cccnc2)C2C(=O)CC(C)(C)CC2=O)C(=O)C1,2,19,6,1,22323*
Nc1c(NC2CCCCC2)c2ccccc2oc1=O,3,6,2,-1,22176*
O=C(c1cccc(C(F)(F)F)c1)N1CCC(O)(CS(=O)(=O)Cc2ccccc2)CC1,0,4,1,-2,4383
C=CCOC(=O)c1cc(-c2ccc(/C=C3\C(=O)NC(=O)C(C#N)=C3C)o2)ccc1Cl,1,.,2,2,5030
CCOc1ccc(N/C=C/C(=O)c2ccc3ccccc3c2)c([N+](=O)[O-])c1,0,2,0,-2,16459*
Cn1cnc2c(cnn2C)c1=N,0,.,-3,-2,3067
COc1cccc(-n2c(SC)nnc2-c2cnccn2)c1,6,3,6,-9,20539*
Cc1nn(C(=O)c2cccnc2)c(C)c1C,0,7,0,-2,20525*
O=S(=O)(c1ccccc1)c1cnn(-c2ccccc2)c1-c1ccc(Cl)cc1,?,-8,-2,-2,22953*
CC1Cc2cc(/C(O)=C3/C(=O)C(=O)N(CCCn4ccnc4)C3c3cccnc3)ccc2O1 (stereo unspecified),-3,-4,-5,-4,17226*
COc1ccc(N/C=C2\CCOC2=O)cc1,0,4,0,-2,16257*
O=C(/C=C/c1c(F)cccc1Cl)Nc1ccncc1,0,-14,-4,2,2564
SMILES,BoNT A protease,BJeLR viability,BoNT-F LC inh,Anthrax LF prot,Bead autofluor
Cn1cc(C(=O)NC2CCCCC2)c(=O)c2cc(S(=O)(=O)N3CCOCC3)ccc21,0,-3,1,0,5245
COc1nc(OC)nc(N2CCC(C(=O)Nc3cccc4c3CCCC4)CC2)n1,0,-2,0,-3,15828
CC(=O)NS(=O)(=O)c1ccc(NC(=O)c2ccccc2F)cc1,-1,4,-2,-3,23846*
CCN(CC)C(=O)C1=C(C)N(Cc2ccc(F)cc2)C(=O)C(CC(=O)NCC2CCCCC2)C1 (stereo unspecified),0,.,-4,-5,3314
COc1ccc(NC(=O)c2cccnc2)c(OC)c1,?,3,2,-1,20616*
COCCCn1c(=O)c2ccccc2n2c(=S)[nH]nc12,-1,17,0,-9,3704
Cc1cc(NC(=O)CSc2ccc3nnc(-c4ccc(F)cc4)n3n2)no1,0,2,-5,-12,9900
COc1ccccc1NC(=O)c1cccnc1,0,5,-14,-5,3025
COc1ccc([C@H]2CC(=O)C[C@@H](CCn3cc(CCc4ccccc4)nn3)O2)cc1,0,.,-1,0,5549
COc1ccccc1-n1cnnc1SCC(=O)c1cc(C)n(Cc2cccs2)c1C,-1,2,-1,-1,17083*
COc1ccc(S(=O)(=O)N2CCCC2CNC(=O)C(=O)Nc2ccc(C)cc2)cc1 (stereo unspecified),.,-6,.,.,.
O=C(Nc1ccc(F)c(Cl)c1)c1cc(C2CCCN(C(=O)c3cccs3)C2)on1 (stereo unspecified),0,.,-1,8,3715
Cc1ccc(N(CC(=O)Nc2cccc(Cl)c2C)S(C)(=O)=O)cc1,-2,4,-24,-7,2981
CC(=O)c1ccc(NC(=O)CSC(C)C)cc1,0,-3,2,0,22011*
CCOC(=O)CSC1=C(C#N)C(c2ccco2)C(C(=O)Nc2cccc(C(F)(F)F)c2)=C(C)N1 (stereo unspecified),-6,21,-8,-1,25424*
O=C(NCc1cccnc1)c1cc(C2CCCCN2C(=O)c2ccc3ccccc3c2)on1 (stereo unspecified),0,.,-2,-8,3988
O=C(CN1C(=O)c2ccccc2C1=O)NCC1COc2ccccc2O1 (stereo unspecified),-1,5,-13,-4,4846
O=C1C2CC=CCC2C(=O)N1c1cccc(OS(=O)(=O)c2ccc3ccccc3c2)c1 (stereo unspecified),?,-6,-3,-9,20101*
Cc1c(C(=O)NCc2ccco2)sc(=O)n1Cc1ccc(S(C)(=O)=O)cc1,0,.,-1,0,5242
Cc1nnc(SCC(=O)c2ccc(Cl)cc2)n(N)c1=O,0,.,-5,2,4383
COC(=O)C1=CN(C(C)C)C=C(C(=O)OC)C1c1cc(Br)c(OC)c(OC)c1,-4,-7,-5,0,23675*
O=[N+]([O-])c1nccn1C1C=CC(O)C(CO)O1 (stereo unspecified),0,.,2,2,5439
CCSc1ccccc1C(=O)Nc1nncs1,0,1,-8,0,3808
O=C(Nc1ccccc1Oc1ccccc1)c1cccc([N+](=O)[O-])c1,?,-6,-3,-1,20430*
CCOC(=O)C1=C(C)OC(N)=C(C#N)C1c1ccoc1 (stereo unspecified),-2,4,-4,-2,16971*
COC(=O)C1CCN(C(=O)/C=C/c2ccc(OC)cc2)CC1,-21,-5,i,35*,?
O=C(NCCC1=CCCCC1)c1[nH]c(C(F)(F)F)nc1-c1ccccc1,0,.,-9,-9,6082
CCC(C)c1ccc(NC(=O)c2c([N+](=O)[O-])cnn2CC)cc1 (stereo unspecified),4,3,?,3,3903
C=C(C)c1ccc(C(C)(C)NC(=O)N(Cc2ccccc2)Cc2ccco2)cc1,?,10,-1,-2,22989*

# From PubChem
